Screening results from PubChem.
This is a sample that favours compounds with a hit; in the whole collection about 11% have one here.
IL-1B inflam inh = inflammasome signaling inhibition, IL-1 beta readout; THP-1 LPS/ATP IL-1B secretion, AlphaLISA, 16 h; hits give low values; activity change, % at 57.5 µM; 360,000 tested, 4.7% active; AID 743279; in the data active means activity change below about -50%; inconclusive means mostly about -30% to -49%
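THP-1 cells pretreated 1 hr with compounds (up to 57.5 uM final), then stimulated with LPS (250 ng/mL final) plus ATP (1.25 mM final); secreted IL-1B measured by AlphaLISA after 16 hr, decreased signal indicating inhibition.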
MCF10A rereplic = DNA re-replication induction in MCF 10a cells; AID 624296; Potency, µM (doses to about 46.1 µM), most hits filed as activators; MCF 10A DNA re-replication, Hoechst nuclear intensity, 48 h; 350,000 tested, 2.9% active; further: nearly all actives have a fitted effect of over 50% in size
RORg inh = ROR gamma (mouse) transcription inhibition; P51450; Drosophila S2 Gal4-RORgamma UAS-luciferase reporter, 20 h; Potency, µM (highest dose often 53.6 µM), usual class: inhibitors; 310,000 tested, 5.4% active; AID 2551; further: nearly all actives have a fitted effect of over 60% in size
Target sequence (P51450 whole entry, looked up, the tested form may be a part): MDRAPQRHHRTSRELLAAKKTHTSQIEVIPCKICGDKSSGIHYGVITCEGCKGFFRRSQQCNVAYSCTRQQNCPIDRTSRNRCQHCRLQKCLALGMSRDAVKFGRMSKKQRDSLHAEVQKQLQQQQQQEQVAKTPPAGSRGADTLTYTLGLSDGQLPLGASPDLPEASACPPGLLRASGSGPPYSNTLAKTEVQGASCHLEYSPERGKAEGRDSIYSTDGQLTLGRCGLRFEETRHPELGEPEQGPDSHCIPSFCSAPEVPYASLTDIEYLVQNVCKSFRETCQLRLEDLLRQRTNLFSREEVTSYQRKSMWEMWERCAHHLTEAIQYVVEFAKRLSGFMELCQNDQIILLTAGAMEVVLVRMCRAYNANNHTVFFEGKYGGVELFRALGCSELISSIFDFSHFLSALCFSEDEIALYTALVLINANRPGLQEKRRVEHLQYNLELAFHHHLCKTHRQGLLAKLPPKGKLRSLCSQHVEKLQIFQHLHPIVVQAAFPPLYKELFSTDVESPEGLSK
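Luminescence from a UAS-regulated Photinus luciferase reporter in stably transfected Drosophila Schneider cells is measured; decreased signal marks ROR gamma inhibition. Fusion expression is induced by 700 uM copper sulfate for 20 hr.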
SW480 rereplic = induces DNA re-replication in SW480 colon adenocarcinoma cells; Potency, µM (titrated, usually from 46.1 µM), most hits filed as activators; AID 624297; SW480 DNA re-replication, Hoechst DNA content imaging, 48 h; 340,000 tested, 1.8% active; further: nearly all actives have a fitted effect of over 55% in size
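First, 250 cells per well were seeded. Next, compound or vehicle (23 nL) was pinned in, plates sat 48 hr at 37 C. Finally Hoechst was added for 40 min before fluorescence scanning.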
VP16 counter = counter-screen for ROR gamma inhibitors: Gal4-VP16 reporter; Drosophila S2 Gal4-VP16 UAS-luciferase, luminescence, 20 h; Potency, µM (titrated, usually from 53.6 µM), most hits filed as inhibitors; 310,000 tested, 3.5% active;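 further: Gal4-VP16 expression switched on by copper sulfate through the metallothionein promoter; nearly all actives have a fitted effect of over 50% in size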
Of the large screens only hits and unclear results are named; the others gave an inactive call. Unless noted, the call rests on the fitted dose curve; in most records, active means well fitted curve in the direction sought with a large enough effect; inconclusive means small, poorly fitted or top-dose-only effect, or another doubt; inactive means no such curve, though single readings can be large; an effect the other way counts as inactive or inconclusive.

Cc1cc(SCC(=O)Nc2ccccc2)n2ncc(-c3ccccc3)c2n1	IL-1B inflam inh -54.7, MCF10A rereplic inconclusive, SW480 rereplic inconclusive
O=C(O)C1=C(C2CCCCC2)C(=O)c2ccccc21	IL-1B inflam inh -55 (no result: RORg inh, VP16 counter)
C[C@H]1COC(=O)[C@@H](Cc2ccc(F)cc2)C/C=C\C[C@H](CC(=O)N(CCO)Cc2ccccc2)C(=O)N1	none (no result: RORg inh, VP16 counter)
COc1cccc(-c2cc(C(=O)Nc3cccnc3)no2)c1	MCF10A rereplic 9.2µM
CC(=O)c1ccc(NC(=O)CCCN2C(=O)/C(=C/C(C)=C/c3ccccc3)SC2=S)cc1	IL-1B inflam inh -65.7, RORg inh 11.2µM, VP16 counter inconclusive
CC(C)C[C@H](NC(=O)N1CCCCCC1)C(=O)N[C@H](Cc1cn(C)c2ccccc12)C(=O)N[C@H](Cc1ccccn1)C(=O)O	none (no result: IL-1B inflam inh, MCF10A rereplic, SW480 rereplic)
COc1ccc(N(CC(=O)NCc2ccco2)C(=O)CCC(=O)Nc2nccs2)cc1	none
CC(NC(=O)c1cc(COc2ccccc2)on1)c1nccs1 (centres undefined)	none
COc1ccc(C(=O)c2coc3ccc(OC(C)=O)cc23)cc1	none
COc1ccc(C(=O)NC(=S)N2CC(C)OC(C)C2)cc1 (centres undefined)	RORg inh 5.62µM, VP16 counter 6.31µM
Cc1cc2nc(-c3nnnn3C3CCCCC3)c(=O)[nH]c2cc1C	none (no result: MCF10A rereplic, RORg inh, SW480 rereplic, VP16 counter)
O=C(NC(=S)NC1CCC(O)CC1)c1ccco1 (centres undefined)	none (no result: RORg inh, VP16 counter)
CCOC(=O)[C@]12Cc3c(cc(OC)c(OC)c3OC)[C@H]1N(Cc1ccccc1)C(=O)c1cc(F)c(F)cc12	IL-1B inflam inh -68 (no result: MCF10A rereplic, RORg inh, SW480 rereplic, VP16 counter)
CCCc1[nH]nc2c1C(c1ccc(OC)cc1OC)C(C#N)=C(N)O2 (centres undefined)	MCF10A rereplic inconclusive
Cc1cc(Br)c2nc(-c3ccccc3)c(Cc3cccc(Cl)c3)n2c1	none (no result: MCF10A rereplic, RORg inh, SW480 rereplic, VP16 counter)
COc1cc([N+](=O)[O-])c(OC)cc1SCc1n[nH]c(=S)n1-c1ccc(F)cc1	MCF10A rereplic inconclusive
CC(C)C[C@@H](CNCC(=O)[C@H](CC(C)C)NC(=O)c1[nH]cnc1C(=O)N[C@@H](C)CN)NC(=O)c1nc[nH]c1C(=O)N[C@@H](CC(=O)O)C(=O)O	IL-1B inflam inh -55 (no result: RORg inh, VP16 counter)
CC(C)CN1C(=O)CN(S(C)(=O)=O)CC1(C)C(=O)Nc1ccc2c(c1)OCCO2 (centres undefined)	none (no result: MCF10A rereplic, RORg inh, SW480 rereplic, VP16 counter)
CN(C)c1cccc(C(=O)NNC(=O)CSc2ccccc2)c1	none
COc1ccc2cc(C(C)CO)ccc2c1 (centres undefined)	none (no result: IL-1B inflam inh)
COc1ccc(-c2cc(C(F)F)nn2-c2ccc(S(N)(=O)=O)cc2)cc1F	none (no result: IL-1B inflam inh)
COc1ccc(CCNCc2ccc(-c3ccccc3)cc2)cc1OC	IL-1B inflam inh -90, MCF10A rereplic 23µM, SW480 rereplic inconclusive (no result: RORg inh, VP16 counter)
Cc1ccccc1C(=O)NC(=S)Nc1ccc(Oc2ccc(Cl)cc2)cc1	RORg inh 3.2µM, VP16 counter 11µM
O=C(c1ccco1)N1CCN(C(=O)c2ccco2)C1=S	IL-1B inflam inh -100, MCF10A rereplic 2.6µM, SW480 rereplic 5.8µM (no result: RORg inh, VP16 counter)
Cc1cc2cc(CNC(=S)NCc3ccccc3)ccc2n1C	RORg inh 17.8µM, VP16 counter inconclusive
CCCCN(C)C(=S)Nc1ccc(Oc2ccccc2)cc1	RORg inh 11µM, VP16 counter inconclusive (no result: SW480 rereplic)
O=C(NC(=S)NCCN1CCOCC1)c1ccccc1Cl	none
CNC(=S)N(CCc1ccc(S(N)(=O)=O)cc1)C1CC(=O)N(c2ccccc2F)C1=O (centres undefined)	SW480 rereplic 5.8µM
COc1ccc(NC(=S)NCCCc2ccccc2)cc1	RORg inh 3.5µM, SW480 rereplic 18µM, VP16 counter 13µM
CCN(C[C@H]1N[C@@](CC)(C(=O)OC)[C@H]2C(=O)N(Cc3ccccc3)C(=O)[C@@H]12)C(=O)c1ccc(C(C)(C)C)cc1	IL-1B inflam inh -53, MCF10A rereplic inconclusive (no result: RORg inh, VP16 counter)
CC#Cc1cc2c(cc1O)CCC1C2CCC2(C)C(O)CCC12 (centres undefined)	MCF10A rereplic 8.2µM, SW480 rereplic 9.2µM (no result: RORg inh, VP16 counter)
CN(Cc1ccccc1F)C(=O)c1cccc(NC(=O)CC2SC(N3CCCCC3)=NC2=O)c1 (centres undefined)	none (no result: RORg inh, VP16 counter)
